Experimental data published in PubChem BioAssay.
The other results are listed elsewhere or left out. Unmarked numbers belong to inactive results. Active and inactive are the calls of the source.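 Rule for the calls, unless noted: active = mean inhibition above a set limit taken from the earlier primary screen (cut at about 13% in these data); inactive = the rest.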

Columns and labels:
[1] = molecular target: Platelet-activating factor acetylhydrolase IB subunit alpha1 (Homo sapiens) (UniProt Q15102); test: inhibition of PAF acetylhydrolase 1B subunit 3 – biochemical, fluorescence polarization, human, confirmation (AID 493032;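 active = average inhibition over triplicate runs above the hit cutoff set in the earlier primary screen, cut at about 25% in these data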;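 note: 0% = enzyme with DMSO and 100% = wells lacking PAFAH1B3 protein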); details: recombinant PAFAH1B3, FP-Rh activity-based probe, at 3.39 µM, hits give high values
[2] = molecular target: Serine protease HTRA1 (Homo sapiens) (UniProt Q92743); test: confirming inhibition of human HTRA1 – biochemical, fluorescence polarization, confirmation (AID 540248;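 active = mean inhibition over three repeats above a set limit taken from the earlier primary screen, cut at about 37% in these data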;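 note: 0% = HTRA1 with DMSO and 100% = wells lacking HTRA1; inhibitors block probe binding so polarization drops and inhibition rises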); details: recombinant HTRA1, FP-rhodamine activity-based probe, at 5.96 µM, hits give high values
[3] = reduced OD of T4-infected AddAB+ E. coli – absorbance, E. coli V3065, T4 phage, triplicate, AddAB inhibitor project, confirmation (AID 488942);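 note: higher means less bacterial growth since AddAB block lets phage replicate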; details: E. coli V3065 expressing H. pylori AddAB, at 11.9 µM, hits give high values, T4 phage with gene 2 nonsense mutations
[4] = reduced OD of phage-infected RecBCD+ V66 E. coli – absorbance, mutant T4 phage, counter-screen for AddAB inhibitor project (AID 488955;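 active = mean inhibition above the mean of solvent-only control wells plus 3 SD, cut at about 4% in these data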;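 note: optical density read after an 18 h incubation at 37 °C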); details: OD growth, at 11.9 µM, hits give high values
[5] = bacterial growth inhibitors – absorbance, counter-screen for AddAB inhibitor project, confirmation (AID 488956; in the data active = inhibition above about 25%); details: bacterial viability, absorbance (AddAB counterscreen); at 11.9 µM; hits give high values
[6] = reduced OD of V66 E. coli with T4 gene 2 phage – absorbance, RecBCD inhibitor project, confirmation (AID 651982;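 active = mean inhibition over triplicates exceeding the hit threshold derived in the original primary screen, cut at about 11% in these data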); details: E. coli V66 + T4 2- phage, growth OD; at 11.9 µM; hits give high values
[7] = bacterial growth inhibition – absorbance, high throughput, counter-screen for RecBCD inhibitor project (AID 651983; in the data active = inhibition above about 20%;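 note: E. coli strain V66 grown with compound alone and no phage infection; 0% = bacteria with DMSO vehicle only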); details: E. coli viability, absorbance (OD) growth; at 11.9 µM; hits give high values
[8] = reduced optical density, T4-challenged addAB+ bacteria – absorbance, E. coli V3065, T4 phage, counter-screen for RecBCD inhibitor project, confirmation (AID 651984;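 active = mean inhibition above the solvent-only control wells' mean plus 3 SD, cut at about 22% in these data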;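 note: higher means less bacterial growth from phage killing when AddAB is blocked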); details: E. coli expressing H. pylori AddAB + T4 phage, OD growth; at 11.9 µM; hits give high values; gene 2 mutant T4, recBCD-deleted host

Platelet-activating factor acetylhydrolase IB subunit alpha1 (Homo sapiens), sequence (Q15102 whole entry, looked up): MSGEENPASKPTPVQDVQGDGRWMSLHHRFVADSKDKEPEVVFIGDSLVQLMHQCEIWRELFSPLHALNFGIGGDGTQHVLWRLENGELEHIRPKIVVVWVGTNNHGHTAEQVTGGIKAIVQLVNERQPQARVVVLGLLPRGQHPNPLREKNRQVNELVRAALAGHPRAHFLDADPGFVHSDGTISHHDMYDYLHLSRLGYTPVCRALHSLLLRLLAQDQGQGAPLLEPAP

Question: For `COc1ccc(C2=Nn3c(nnc3-c3ccccc3OC)SC2)cc1OC1CCCC1`, which inhibition [1] is on record?
Answer: Its inhibition is 35.2% (active).

Question: Which inhibition [2] does the source give for `CCN1CCN(C(c2cccnc2)c2cc(Cl)c3cccnc3c2O)CC1` (centres undefined) here?
Answer: The inhibition was 67.8% (active).

Question: With `O=C1c2ccccc2NC(c2ccc(-c3cccc(Cl)c3)o2)N1O` (centres undefined) as the compound, how does the inhibition [3] read?
Answer: Its inhibition is 17.5% (active).

Question: What about the inhibition [4] of the same compound?
Answer: The inhibition was 18.4% (active).

Question: And the inhibition [5]?
Answer: The inhibition was 13.2%.

Question: What about the inhibition [6] of the same compound?
Answer: Its inhibition is 13.7% (active).

Question: And the inhibition [7]?
Answer: Its inhibition is 16.7%.

Question: What about the inhibition [8] of the same compound?
Answer: The inhibition was 18.9%.

Question: With `O=C1CCC(=O)N(O)CCCCCNC(=O)CCC(=O)N(O)CCCCCNC(=O)CCC(=O)N(O)CCCCCN1` as the compound, how does the inhibition [3] read?
Answer: The inhibition was 31% (active).

Question: And the inhibition [4]?
Answer: Its inhibition is 24.5% (active).

Question: And the inhibition [5]?
Answer: Its inhibition is 17.4%.

Question: What about the inhibition [6] of the same compound?
Answer: Its inhibition is 19.5% (active).

Question: What about the inhibition [7] of the same compound?
Answer: Its inhibition is 25% (active).

Question: And the inhibition [8]?
Answer: The inhibition was 29.4% (active).

Question: For `CCCN(CCC)C(=O)C1c2ccccc2Oc2ccccc21`, which inhibition [2] is on record?
Answer: Its inhibition is -8.94%.

Question: Which results are given for `O=C(NCC1CCCO1)C(C(=O)c1ccccc1)n1cc(Cl)ccc1=O` (centres undefined)?
Answer: inhibition [3]: -2.76%; inhibition [4]: -0.21%; inhibition [5]: -1.24%

Question: With `C/[N+]([O-])=C\c1ccc([N+](=O)[O-])o1` as the compound, how does the inhibition [3] read?
Answer: Its inhibition is 101% (active).

Question: And the inhibition [4]?
Answer: Its inhibition is 42.8% (active).

Question: What about the inhibition [5] of the same compound?
Answer: Its inhibition is 99.3% (active).

Question: Which inhibition [1] does the source give for `Cc1cccc(N=C2NC(=O)/C(=C/c3cn(C)c4ccccc34)S2)c1` here?
Answer: Its inhibition is 17.3%.

Question: For `COc1c(N2CCN(C(=S)Nc3ccccc3F)C(C)C2)c(F)cc2c(=O)c(C(=O)O)cn(C3CC3)c12` (centres undefined), which inhibition [3] is on record?
Answer: The inhibition was 102% (active).

Question: What about the inhibition [4] of the same compound?
Answer: Its inhibition is 100% (active).

Question: And the inhibition [5]?
Answer: Its inhibition is 101% (active).

Question: And the inhibition [6]?
Answer: The inhibition was 102% (active).

Question: What about the inhibition [7] of the same compound?
Answer: Its inhibition is 103% (active).

Question: And the inhibition [8]?
Answer: The inhibition was 101% (active).

Question: For `COC(=O)N/N=C/c1c[n+]([O-])c2ccccc2[n+]1[O-]`, which inhibition [3] is on record?
Answer: The inhibition was 94.5% (active).

Question: What about the inhibition [4] of the same compound?
Answer: The inhibition was 27.4% (active).

Question: What about the inhibition [5] of the same compound?
Answer: Its inhibition is 83.4% (active).

Question: What about the inhibition [6] of the same compound?
Answer: Its inhibition is 23.1% (active).

Question: What about the inhibition [7] of the same compound?
Answer: The inhibition was 28% (active).

Question: And the inhibition [8]?
Answer: The inhibition was 91.8% (active).

Question: With `CC1=C(C(=O)OCc2ccccc2)C(c2ccco2)n2ncnc2N1` (centres undefined) as the compound, how does the inhibition [3] read?
Answer: The inhibition was 0.55%.

Question: And the inhibition [4]?
Answer: Its inhibition is 0.26%.

Question: And the inhibition [5]?
Answer: The inhibition was -3.83%.

Question: With `O=[N+]([O-])c1ccc(N=Cc2c(O)ccc3ccccc23)cc1` as the compound, how does the inhibition [3] read?
Answer: The inhibition was -0.99%.

Question: What about the inhibition [4] of the same compound?
Answer: The inhibition was -2.02%.

Question: And the inhibition [5]?
Answer: The inhibition was -4.22%.

Question: With `CC(=O)c1c(C)n([O-])c2ccccc2[n+]1=O` as the compound, how does the inhibition [3] read?
Answer: The inhibition was 100% (active).

Question: What about the inhibition [4] of the same compound?
Answer: Its inhibition is 26.2% (active).

Question: And the inhibition [5]?
Answer: The inhibition was 89.7% (active).

Question: What about the inhibition [6] of the same compound?
Answer: The inhibition was 16.9% (active).

Question: And the inhibition [7]?
Answer: The inhibition was 21.4% (active).

Question: And the inhibition [8]?
Answer: Its inhibition is 87.7% (active).

Question: Which results are given for `O=C(Cn1c(=O)sc2ccccc21)Nc1nc2c(s1)CCCC2`?
Answer: inhibition [3]: 2.31%; inhibition [4]: 4.07% (active); inhibition [5]: 3.15%
